# Reference: the supplement of paper PMC9262897, “Low-cost anti-mycobacterial drug discovery using engineered E. coli” (Nature Communications, 2022)
# Where a name gives a salt, the structure may show the parent alone. ± gives the standard deviation of the averaged measurements.
# Tested on: E. coli TESEC Alr+ wild-type control
# Assay: growth (OD600 after 10 h); higher = more growth (less inhibition)
# Conditions: compound 0.1 mM; raw OD600 reference: median of DMSO wells 0.49, cell-free background 0.052
# Procedure: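 TESEC Mtb Alr E. coli (ΔaraC ΔtolC ΔentC Δalr ΔdadX, arabinose-inducible Mtb Alr) or the Alr+ wild-type control strain, grown in defined M9-fructose medium without D-alanine in 96-well plates with Prestwick library compounds at 0.1 mM and 1% DMSO. Low Alr induction is 0.1 µM arabinose and high induction is 10 mM arabinose.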
row,Structure (SMILES),growth
1,COc1cc(C(=O)N2CCOCC2)cc(OC)c1OC [Trimetozine],0.616 ± 0.021
2,COc1ccccc1N1CCN(CCCNc2cc(=O)n(C)c(=O)n2C)CC1 [Urapidil hydrochloride],0.713 ± 0.029
3,CCN(CC)CCNC(=O)c1cc(Cl)c(N)cc1OC [Metoclopramide monohydrochloride],0.633 ± 0.05
4,O=C(O)CCc1nc(-c2ccccc2)c(-c2ccccc2)o1 [Oxaprozin],0.381 ± 0.039
5,Clc1cnccn1 [2-Chloropyrazine],0.586 ± 0.067
6,CC[C@@H]1C(=O)OC[C@@H]1Cc1cncn1C [Pilocarpine nitrate],0.674 ± 0.05
7,CN/C(=N\CCSCc1nc[nH]c1C)NC#N [Cimetidine],0.545 ± 0.0056
8,C[C@H](N)[C@H](O)c1cccc(O)c1 [Metaraminol bitartrate],0.573 ± 0.076
9,CC(C)COCC(CN(Cc1ccccc1)c1ccccc1)N1CCCC1 (stereo not given) [Bepridil hydrochloride],0.04887 ± 0.00032
10,Cc1cc(-n2c(=O)[nH]c(=O)n(C)c2=O)ccc1Oc1ccc(SC(F)(F)F)cc1 [Toltrazuril],0.137 ± 0.043
11,CCC(C)(CN(C)C)OC(=O)c1ccccc1 (stereo not given) [Amyleine hydrochloride],0.586 ± 0.017
12,CC(=O)O[C@H]1C(=O)[C@@]2(C)[C@H]([C@H](OC(=O)c3ccccc3)[C@]3(O)C[C@H](OC(=O)[C@H](O)[C@@H](NC(=O)c4ccccc4)c4ccccc4)C(C)=C1C3(C)C)[C@]1(OC(C)=O)CO[C@@H]1C[C@@H]2O [Paclitaxel],0.554 ± 0.03
13,CCOC(=O)C1=C(C)NC(C)=C(C(=O)OCC)C1c1ccccc1/C=C/C(=O)OC(C)(C)C [Lacidipine],0.521 ± 0.056
14,COC(=O)Nc1nc2cc([S+]([O-])c3ccccc3)ccc2[nH]1 (stereo not given) [Oxfendazol],0.634 ± 0.024
15,Cc1c(C)c2c(c(C)c1O)CCC(C)(C(=O)O)O2 (stereo not given) [Trolox],0.579 ± 0.053
16,C=CC[N@@+]12CC[C@@]34c5ccccc5N5/C=C6/[C@H]7C[C@H]8[C@@]9(CC[N@@+]8(CC=C)C/C7=C/CO)c7ccccc7N(/C=C(/[C@@H](C[C@@H]31)/C(=C\CO)C2)[C@H]54)[C@@H]69 [Alcuronium chloride],0.456 ± 0.037
17,OC(Cn1cncn1)(Cn1cncn1)c1ccc(F)cc1F [Fluconazole],0.505 ± 0.049
18,CCCCOc1ccc(CC(=O)NO)cc1 [Bufexamac],0.437 ± 0.031
19,C[C@]12CC[C@H]3C(=CCc4cc(O)ccc43)[C@@H]1CCC2=O [Equilin],0.424 ± 0.0094
20,CCCc1cc(C(N)=S)ccn1 [Prothionamide],0.57 ± 0.0073

row,Structure (SMILES),growth
1,O=C(O)CCCC[C@@H]1SC[C@@H]2NC(=O)N[C@@H]21 [Biotin],0.615 ± 0.056
2,CN1CCc2cccc3c2[C@H]1Cc1ccc(O)c(O)c1-3 [R(-) Apomorphine hydrochloride hemihydrate],0.467 ± 0.025
3,CNCC[C@@H](Oc1cccc2ccccc12)c1cccs1 [(R)-Duloxetine hydrochloride],0.503 ± 0.049
4,CC(C)(C)C(=O)OCOC(=O)[C@@H]1N2C(=O)[C@@H](NC(=O)[C@H](N)c3ccccc3)[C@H]2SC1(C)C [Pivampicillin],0.555 ± 0.11
5,CNCCC=C1c2ccccc2CCc2ccccc21 [Nortriptyline hydrochloride],0.46 ± 0.061
6,COc1cc(C(=O)NS(=O)(=O)c2ccccc2C)ccc1Cc1cn(C)c2ccc(NC(=O)OC3CCCC3)cc12 [Zafirlukast],0.189 ± 0.01
7,CC(=O)Oc1ccccc1C(=O)Nc1ncc([N+](=O)[O-])s1 [Nitazoxanide],0.0524 ± 0.0014
8,CNC(=C[N+](=O)[O-])NCCSCc1ccc(CN(C)C)o1 [Ranitidine hydrochloride],0.485 ± 0.064
9,C=CCOC(Cn1ccnc1)c1ccc(Cl)cc1Cl (stereo not given) [Enilconazole],0.11 ± 0.01
10,CN(C)CCCC1(c2ccc(F)cc2)OCc2cc(C#N)ccc21 (stereo not given) [Citalopram Hydrobromide],0.476 ± 0.068
11,CC(C)NC[C@H](O)COc1cccc2ccccc12 [(S)-propranolol hydrochloride],0.497 ± 0.031
12,NS(=O)(=O)c1cc(C(=O)O)c(NCc2ccco2)cc1Cl [Furosemide],0.613 ± 0.019
13,CN(C)CCN(Cc1ccc(Cl)cc1)c1ccccn1 [Chloropyramine hydrochloride],0.432 ± 0.016
14,NC(=O)c1cnccn1 [Pyrazinamide],0.538 ± 0.071
15,Clc1cc(Cl)c(OCC#CI)cc1Cl [Haloprogin],0.195 ± 0.037
16,CCN(CC)CCc1nc(-c2ccccc2)no1 [Oxalamine citrate salt],0.537 ± 0.036
17,Cc1cccc(Nc2ccncc2S(=O)(=O)NC(=O)NC(C)C)c1 [Torsemide],0.477 ± 0.021
18,O=C(O)CCC(=O)c1ccc(-c2ccccc2)cc1 [Fenbufen],0.441 ± 0.051
19,O=C(O)CNC(=O)C(CS)Cc1ccccc1 (stereo not given) [Thiorphan],0.475 ± 0.036
20,NCCCCCC(=O)O [Aminocaproic acid],0.463 ± 0.025
